# Assay results: the supplement of paper PMC6555819
# Key:
# Assay in all cases: PBM binding z-score (relative to random genomic background probes); higher = stronger binding; sequences stand for … in GC…GCGATTGACAGCGTAGAATGAAGG
# [1] = test system: PPARg:RXRa DBDmut IVT, anti-RXR (DBD mutation: RXRa K156A/R161A, NR concentration 270 nM, RXRa partner concentration 90 nM)
# Procedure, shortened: (§1)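 Scanned fluorescence from custom Agilent 4×180K protein-binding microarrays was regression-normalized. Binding z-scores use random background probes as reference. Ligand-free nuclear receptor dimers were incubated on the arrays for 1 h and detected with antibodies against each partner (one per run).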
# [2] = test system: PPARg:RXRa IVT, anti-PPARg (NR concentration 270 nM, RXRa partner concentration 90 nM)
# Procedure, shortened: as §1
# [3] = test system: PPARg DBDmut:RXRa IVT, anti-PPARg (DBD mutation: PPARg1 K132A/R137A, NR concentration 270 nM, RXRa partner concentration 90 nM)
# Procedure, shortened: as §1
# [4] = test system: PPARg DBDmut IVT, anti-PPARg (DBD mutation: PPARg1 K132A/R137A, NR concentration 270 nM)
# Procedure, shortened: as §1
# [5] = test system: PPARg homodimer (NR concentration 180 nM)
# Procedure, shortened: as §1
# [6] = test system: PXR:RXRa (NR concentration 270 nM, RXRa partner concentration 90 nM)
# Procedure, shortened: as §1
# [7] = test system: PXR homodimer (NR concentration 270 nM)
# Procedure, shortened: as §1
# [8] = test system: RARa:RXR (NR concentration 270 nM, RXRa partner concentration 90 nM)
# Procedure, shortened: as §1
# [9] = test system: RARa homodimer (NR concentration 270 nM)
# Procedure, shortened: as §1
# [10] = test system: RARb:RXRa (NR concentration 270 nM, RXRa partner concentration 90 nM)
# Procedure, shortened: as §1
Sequence,PBM binding z-score [1],PBM binding z-score [2],PBM binding z-score [3],PBM binding z-score [4],PBM binding z-score [5],PBM binding z-score [6],PBM binding z-score [7],PBM binding z-score [8],PBM binding z-score [9],PBM binding z-score [10]
ATCTCTAGGTAAGACTGAGTTCAGTGAAGAACGC,1.52,1.3,0.582,0.923,0.874,2.66,3.46,0.632,0.634,0.692
CGAACGAGGGCATGAGTAGATAGCAAATGCCGAT,2.5,2.07,-0.283,0.0377,0.101,0.0706,-0.112,0.0192,-0.164,1.85
GCGTCTGGGGCAAAGCAGGTTACCATAAGGTTGG,3.3,2.33,-0.833,-1.14,0.154,0.372,-0.589,0.843,-1.37,1.17
CATAGCAGGCCAATCTGGGTCACTCAAGGCTTGA,4.39,5.66,-0.292,-0.125,0.261,1.03,-0.436,1.25,-0.301,1.65
TCATATAGGTAAAGGCGAAAGTCGAACGATATGA,3.49,2.3,1.22,0.996,0.221,-0.107,0.0413,0.124,0.504,0.399
GCTCGGAGGACAAGTTCAGAGCTTTGTCCGTAGA,-0.557,-0.546,-1.36,-1.47,-0.526,0.977,0.281,0.489,-1.39,1.92
TAGCCTAGGTCATATCGGGCCAGTATACGCTATA,1.18,2.19,0.112,0.0699,0.54,2.18,0.0831,1.92,-0.618,3.37
CCGACTGGGGCAAAAAGGTTACCATACCATCCGG,2.47,2.82,-0.595,-1.12,0.536,1.1,-0.0306,1.87,0.158,2.05
ACTTACGGGTCAACGAGGTTTTAGCACGCGTATA,3.23,3.96,0.283,0.441,2.07,4.02,-0.016,4.35,0.666,4.07
CCTTACGGGTCACTTCAGGTTATAGCATCGGAGT,3.08,3.1,0.834,0.414,1.97,5.04,0.776,3.67,1,3.57
TCTAGCAGGCCAGAGGGTCACACAAGAGGTACGG,1.19,1.38,-0.514,-0.172,1.57,2.37,-0.42,3.44,0.0542,2.62
GATACAGGGTCAAGGCCAGAGGACGCGTATTGAT,2.29,3.97,0.837,0.968,2.75,3.68,0.296,4.56,1.16,4.44
TAACCTAGGTCATTGGGCCAGTATAGTACGCATC,4.7,5.03,1.2,0.368,1.68,2.09,0.379,2.92,0.714,3.88
GCTTGTGGATCAAGGTTAAGAAAGACTAAGCTAA,0.991,1.19,-0.0361,0.0112,0.339,0.429,-0.166,0.735,-0.249,0.702
CCGACTGGGGCATAAGGTTACCATTAGCCAGCCC,3.03,3.04,-1.02,-1.9,0.694,0.105,-0.286,1.35,-0.407,1.61
CCTACTGGGCCATTCAGAGGTCATGGATCATATG,4.14,4.64,0.856,0.389,2.93,4.92,0.765,5.46,0.962,3.19
AGAATGAGGTTATACGTAGATCAGCGAAGAAAGT,3.8,2.33,0.885,1.06,1.02,0.953,0.44,1.55,-0.289,1.23
GATACAGGGACAGCTAGAGGCCAGAGTATGGAAA,-0.328,-0.138,-0.157,-0.323,0.377,-0.289,0.168,0.0222,0.173,0.833
TGTCAAAGTACAAAGGTAACGTAAGTATCCACAC,-0.385,2.33,1.2,1.03,0.0149,0.587,-0.194,1.04,0.713,1.67
TAGCCTAGGTCAGATCGGGCCATTATACGCTATA,0.579,1.34,-0.598,-0.774,0.357,2.69,-0.448,1.33,-0.736,2.84
TAGCCTAGGTCAGATCGGGCCGGTATACGCTATA,0.592,1.34,-0.27,-0.214,0.114,0.345,-0.722,0.515,-0.746,2.98
ACTAGTTGGTCAGTTGAGGTCACACACAATTCGG,1.58,2.98,1.37,0.982,3.72,5.67,2.39,4.98,1.56,3.54
CCGACTGGGGCAGAAAGGGTACCATACCATCCGG,0.57,0.77,-0.394,-1.37,-0.287,-0.615,-0.768,-0.429,-0.298,0.605
TATACAGGGTCAAAGGCCAGAGTTCGAATGTCGA,2.55,4.54,1.63,2,3.99,5.44,2.54,6.63,1.14,4.53
